Assay outcomes: PubChem BioAssay, several laboratories
Keap1-Nrf2 PPI – Keap1-Nrf2 protein-protein interaction inhibitors, primary screen, biochemical, fluorescence polarization, single point; Kelch-like ECH-associated protein 1 (Homo sapiens), Q14145; Keap1 Kelch-Nrf2 peptide fluorescence polarization, 1536-well; inhibition, % at 9.4 µM; actives 0.15% (n = 340,000); AID 504523, 2011; in the data active = inhibition above about 12%;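 note: human Keap1 Kelch domain with fluorescein labeled Nrf2 9mer peptide probe; 0% = neutral control wells and 100% = peptide positive control; higher means more block of Keap1 binding to Nrf2 peptide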
E coli Lon inh – inhibitors of E. coli Lon protease, primary screen, biochemical, fluorescence polarization; AID 602123, 2011; P0A9M0; inhibition, % at 7.94 µM; purified E. coli Lon protease; actives 0.42% (n = 360,000); in the data active = inhibition above about 13%, passing the limit was not always enough;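 note: 0% = enzyme with probe and DMSO and 100% = no enzyme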
Target sequence (P0A9M0 whole entry, looked up): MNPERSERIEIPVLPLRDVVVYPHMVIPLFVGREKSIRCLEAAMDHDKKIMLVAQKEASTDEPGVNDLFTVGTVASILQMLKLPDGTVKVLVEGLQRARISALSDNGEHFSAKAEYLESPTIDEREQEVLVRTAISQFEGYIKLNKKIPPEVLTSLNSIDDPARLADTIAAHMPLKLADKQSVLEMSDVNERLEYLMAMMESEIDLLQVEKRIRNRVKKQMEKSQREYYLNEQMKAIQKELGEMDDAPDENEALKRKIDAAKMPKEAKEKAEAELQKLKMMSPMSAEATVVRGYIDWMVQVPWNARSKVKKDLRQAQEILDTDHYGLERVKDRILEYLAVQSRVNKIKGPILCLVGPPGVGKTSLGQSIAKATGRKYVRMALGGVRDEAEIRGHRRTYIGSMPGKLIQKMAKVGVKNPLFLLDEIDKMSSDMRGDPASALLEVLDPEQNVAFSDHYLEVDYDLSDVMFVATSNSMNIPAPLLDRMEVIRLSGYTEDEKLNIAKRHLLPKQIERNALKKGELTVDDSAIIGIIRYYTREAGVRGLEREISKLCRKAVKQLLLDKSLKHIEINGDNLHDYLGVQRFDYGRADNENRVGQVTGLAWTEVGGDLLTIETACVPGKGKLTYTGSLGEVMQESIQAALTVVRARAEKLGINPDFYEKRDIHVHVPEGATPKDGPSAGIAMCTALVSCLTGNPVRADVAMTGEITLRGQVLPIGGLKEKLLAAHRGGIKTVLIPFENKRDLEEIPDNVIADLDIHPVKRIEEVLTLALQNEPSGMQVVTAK
LANA DNA inh – inhibitors of KSHV C-LANA binding to DNA, primary screen, biochemical, fluorescence polarization, FAM-LBS DNA, MBP-C-LANA, single point; actives 0.078% (n = 340,000); inhibition, % at 9 µM; Kaposi's sarcoma herpesvirus LANA C-terminal domain (residues 932-1162) DNA binding; AID 504423, 2011;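 active = highest replicate inhibition at or above 60% at 9 µM, even if other replicates fall short; inactive = all replicates below 60% inhibition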;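 note: 0% = neutral control wells and 100% = 4 µM acridine orange control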
EBV gp42 inh – Epstein-Barr virus gp42 inhibitors, primary screen, biochemical, uHTS, fluorescence polarization; Fluorescence polarization binding assay, mP read-out; inhibition, % (tested at 21.74 µM); actives 0.42% (n = 220,000); AID 1085, 2008; in the data active = inhibition above about 50%
LANA-H2B inh – blockers of LANA interaction with H2A/H2B – biochemical, FP readout, HTS, primary screen; actives 0.6% (n = 320,000); inhibition, % (no concentration beside the values); Protein LANA1 (Human herpesvirus 8 type P (isolate GK18)), Q9QR71; cell-free LANA-H2A/H2B peptide, fluorescence polarization; in the data active = inhibition mostly above about 10%, no sharp cut-off; inactive = mostly below about 6.7%
GLD-1 TGE inh – GLD-1/TGE RNA complex disruptors, primary screen, biochemical, fluorescence polarization. actives 0.44% (n = 320,000). Female germline-specific tumor suppressor gld-1 (Caenorhabditis elegans), Q17339. purified GLD-1 + fluorescein TGE RNA. inhibition, % at 5.96 µM;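 active = percent inhibition above a per-plate cutoff, the plate mean of test compounds plus 3 SD, cut at about 30% in these data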;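 note: 0% = DMSO wells with GLD-1 and probe and 100% = wells lacking GLD-1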
The depositor's hits bear a star; . = not tested or not shown; + = active, no number; ! = a repeat was not active. An excerpt weighted towards active compounds, which were near 1.5% of everything screened.

SMILES | Keap1-Nrf2 PPI | E coli Lon inh | LANA DNA inh | EBV gp42 inh | LANA-H2B inh | GLD-1 TGE inh
CCN(CC)CCOC(=O)C1(c2ccccc2)CCCC1 | -5.1 | -2.3 | 2.1 | -6.5 | 36.3* | 7.3
CCOC(=O)c1ncn2c1CN(C)C(=O)c1cc(F)ccc1-2 | -1.2 | -1.0 | 0.1 | -14.2 | 28.7*! | 7.5
CCCc1nn2c(-c3ccccc3)nnc2o1 | . | -6.6 | . | . | . | .
CCN(C[C@H]1N[C@@](Cc2ccccc2)(C(=O)OC)[C@H]2C(=O)N(Cc3ccccc3)C(=O)[C@@H]12)S(=O)(=O)c1ccc(C(C)(C)C)cc1 | -2.7 | 1.4 | 0.3 | . | 66.6* | 1.8
CCOC(=O)N1CCc2c(sc(NC(=O)CCS(=O)(=O)c3ccccc3)c2C(N)=O)C1 | -7.8 | 2.9 | -1.6 | . | -8.5 | 17.1
COc1ccccc1NC(=O)Cn1cnc2c(oc3ccccc32)c1=O | 1.1 | -5.2 | -0.1 | -22.1 | -2.3 | 3.2
Cc1ccc(-n2nnnc2SCC(=O)N(CC(C)C)c2c(N)n(CC(C)C)c(=O)[nH]c2=O)cc1 | -0.9 | 0.5 | 0.7 | -3.2 | 0.3 | 5.3
C[N+]1(CCC(=O)c2ccccc2)CCCCC1 | -7.2 | 0.1 | 1.9 | -29.8 | 0.8 | -1.5
Cn1nc([N+](=O)[O-])nc1Oc1ccccc1C(=O)N1CCOCC1 | -2.0 | 0.9 | 1.1 | 1.7 | + | 1.3
CCc1nc2ccc(C(=O)Nc3cccc(NS(C)(=O)=O)c3)cn2c1N(CC)Cc1cccc(Br)c1 | . | -6.6 | . | . | . | .
CCn1cc(/C=C/C(=O)c2ccc(O)cc2)c(C)n1 | 3.0 | -2.8 | 1.7 | -5.0 | 2.3 | -1.7
CC(C)c1ccc(N(CC(=O)NC2CCCCC2)C(=O)CNC(=O)c2ccco2)cc1 | 1.2 | 2.0 | 0.0 | . | 39.0* | 1.9
CC1(C)CC(=O)c2cnc(NC3CC3)nc2C1 | -1.4 | -11.4 | 0.7 | 4.6 | 18.3* | 2.3
CCOC(=O)c1ccc(COC(=O)c2ccc3c(c2)-c2ccccc2C3=O)cc1 | 8.1 | -11.5 | 0.6 | -13.9 | -4.4 | 4.8
COc1cc(N)c2ncccc2c1Cl | -2.5 | -6.8 | -3.1 | . | . | .
Cc1cc(CSC(=N)N)c(CSC(=N)N)cc1C | -5.5 | -1.3 | -1.9 | -6.0 | 18.7* | 8.3
CC(=O)N1N=C(c2cccs2)CC1c1cccs1 (stereo unspecified) | 2.8 | -9.3 | 0.3 | 2.9 | 0.0 | -2.6
CC(C)(C)NC(=O)CC1C[C@H](C(=O)N2CCCCC2)[C@@]2(CCc3ccccc3)c3[nH]c4ccccc4c3CCN2C1=O (stereo partly specified) | -3.4 | -6.3 | 1.5 | . | 32.4* | 3.0
COc1ccccc1-c1csc(C(O)c2ccc(F)c(F)c2)n1 (stereo unspecified) | . | -10.7 | . | . | . | .
O=C(O)[C@H](Cc1ccccc1)NC(=O)N1CCC(Cc2ccccc2)CC1 | -2.2 | 12.9 | 0.5 | -16.3 | 17.9* | 5.4
CCOc1ccc(OCC)c(NC(=O)CN2CCN(CC(=O)NC(C)C)CC2)c1 | -2.6 | -6.2 | 0.3 | . | 14.3* | -5.4
CC1CCc2sc(C(=O)Nc3ccc(C(N)=O)cc3)cc2C1 (stereo unspecified) | -1.4 | -6.4 | 1.4 | -9.9 | 1.0 | -3.9
CNC(=O)COC(=O)c1cc(F)c(F)cc1Cl | -4.9 | 9.5 | 0.7 | -1.7 | 20.4* | 13.3
CN(CCc1ccccn1)C(=O)c1cccnc1Oc1ccccc1 | 0.8 | -0.5 | 0.1 | -21.2 | 0.3 | 0.0
CCOC(=O)/C(=C/c1ccc(N2CCC(c3ccccc3)=N2)cc1)C(C)=O | 3.9 | -79.8 | 7.8 | 156.1* | . | .
SMILES | Keap1-Nrf2 PPI | E coli Lon inh | LANA DNA inh | EBV gp42 inh | LANA-H2B inh | GLD-1 TGE inh
COc1cc(-c2nc(CN3CCCCC3CCNC(C)=O)c(C)o2)ccc1F (stereo unspecified) | -2.5 | 4.8 | -8.4 | -15.4 | 2.6 | -4.2
O=c1c2ccccc2sc2ccc(NCCCN3CCOCC3)cc12 | -9.3 | -46.4 | -1.6 | . | 3.4 | 36.4*
Nc1c(C(=O)NC2CCCC2)c2nc3ccccc3nc2n1/N=C/c1cccnc1 | -5.5 | 7.5 | 0.3 | . | -2.8 | -1.6
O=S(=O)(C=C(c1ccccc1)c1ccccc1)c1ccccc1 | 2.5 | -1.2 | 0.6 | -4.0 | 15.4* | 7.0
O=C(O)CCCNc1cc(N2CCC3(CC2)OCCO3)c2noc3c2c1C(=O)c1ccccc1-3 | . | . | . | 12.6 | 37.6* | 20.7
CCc1cc(-c2nc(N)ncc2-c2ccc(Br)cc2)c(O)cc1OC | -7.2 | 0.6 | 0.8 | -10.3 | 19.2* | 0.3
CCn1c(CSc2n[nH]c(N)n2)nc2cc(C(=O)O)ccc21 | -2.8 | 3.9 | 2.3 | 64.0* | -4.0 | 22.4
CCc1nc2c(OCc3cccc(Cl)c3)cccn2c1N(C)C(=O)C1CC1 | . | -3.9 | . | . | . | .
CC/C=C(/NC(C)=O)c1ccccc1 | -2.1 | -5.0 | -0.7 | . | -1.2 | 5.5
Cc1ccc(NC2=Nc3ccccc3N3C2=Nc2c(c(C)nn2-c2ccccc2)C3c2ccc(O)c(O)c2)cc1 (stereo unspecified) | -1.5 | -7.2 | 0.1 | 77.9* | . | .
COC(=O)c1ccccc1OCc1cc(=O)oc2ccc(C)cc12 | . | 13.1 | . | . | . | .
COC(=O)[C@]1(Cc2ccccc2)N[C@H](CN(C)C(=O)COc2ccccc2)[C@@H]2C(=O)N(Cc3ccccc3)C(=O)[C@@H]21 | -1.0 | 1.1 | 0.2 | . | . | 3.5
Cc1ccccc1Nc1ncccc1C(=O)N1CCOCC1 | 0.7 | 56.5* | -2.3 | -28.2 | -0.5 | -2.2
C=CCn1c(SCC(=O)N2c3ccccc3Sc3ccccc32)nnc1-c1ccco1 | -4.2 | 1.6 | -2.0 | -3.5 | 23.4* | -5.6
CCOc1ccc(C(=O)Nc2ccccc2N2CCOCC2)cc1 | 0.4 | 0.1 | 0.3 | -16.2 | -1.1 | 6.6
CCN(C[C@H]1N[C@@](Cc2ccccc2)(C(=O)OC)[C@H]2C(=O)N(Cc3ccccc3)C(=O)[C@@H]12)S(=O)(=O)c1ccc(OC(F)(F)F)cc1 | 0.2 | 5.8 | 1.1 | . | + | 2.9
CC1(C(=O)Nc2nccs2)CCN1C(=O)C1(c2ccccc2)CC1 (stereo unspecified) | . | 2.2 | . | . | . | .
COC(CNS(=O)(=O)c1cc2c3c(c1)CCN3C(=O)CC2)OC | -3.5 | 9.3 | 0.6 | . | -6.3 | 3.8
Cc1cccc2c3nc4ccccc4nc3n(CCCN3C(=O)c4ccccc4C3=O)c12 | -2.3 | 10.4 | -0.1 | 83.0* | . | .
CN1CCN(c2ccc(NC(=O)c3ccc(-c4ccc(Cl)cc4)o3)cc2)CC1 | -2.2 | -3.7 | -0.6 | . | 65.6* | 7.1
